In paper PMC4336329 (PLoS ONE, 2015):
Out of some 310,000 compounds screened, about 14,000 (4.5%) showed an effect of 50% or more. The effect is printed as a negative number. Many of the other results were omitted from the sample, so strong results are more common in it than they were.

Biological target: human ether-à-go-go-related gene (hERG) potassium channel (human, UniProt Q12809)
Assay: primary screen, population patch clamp on CHO cells stably expressing hERG; higher = less effect of the substance
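Note: peak tail current of the secondary pulse compared with the same well before compound.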

Chain of human ether-à-go-go-related gene (hERG) potassium channel (Q12809 whole entry, looked up): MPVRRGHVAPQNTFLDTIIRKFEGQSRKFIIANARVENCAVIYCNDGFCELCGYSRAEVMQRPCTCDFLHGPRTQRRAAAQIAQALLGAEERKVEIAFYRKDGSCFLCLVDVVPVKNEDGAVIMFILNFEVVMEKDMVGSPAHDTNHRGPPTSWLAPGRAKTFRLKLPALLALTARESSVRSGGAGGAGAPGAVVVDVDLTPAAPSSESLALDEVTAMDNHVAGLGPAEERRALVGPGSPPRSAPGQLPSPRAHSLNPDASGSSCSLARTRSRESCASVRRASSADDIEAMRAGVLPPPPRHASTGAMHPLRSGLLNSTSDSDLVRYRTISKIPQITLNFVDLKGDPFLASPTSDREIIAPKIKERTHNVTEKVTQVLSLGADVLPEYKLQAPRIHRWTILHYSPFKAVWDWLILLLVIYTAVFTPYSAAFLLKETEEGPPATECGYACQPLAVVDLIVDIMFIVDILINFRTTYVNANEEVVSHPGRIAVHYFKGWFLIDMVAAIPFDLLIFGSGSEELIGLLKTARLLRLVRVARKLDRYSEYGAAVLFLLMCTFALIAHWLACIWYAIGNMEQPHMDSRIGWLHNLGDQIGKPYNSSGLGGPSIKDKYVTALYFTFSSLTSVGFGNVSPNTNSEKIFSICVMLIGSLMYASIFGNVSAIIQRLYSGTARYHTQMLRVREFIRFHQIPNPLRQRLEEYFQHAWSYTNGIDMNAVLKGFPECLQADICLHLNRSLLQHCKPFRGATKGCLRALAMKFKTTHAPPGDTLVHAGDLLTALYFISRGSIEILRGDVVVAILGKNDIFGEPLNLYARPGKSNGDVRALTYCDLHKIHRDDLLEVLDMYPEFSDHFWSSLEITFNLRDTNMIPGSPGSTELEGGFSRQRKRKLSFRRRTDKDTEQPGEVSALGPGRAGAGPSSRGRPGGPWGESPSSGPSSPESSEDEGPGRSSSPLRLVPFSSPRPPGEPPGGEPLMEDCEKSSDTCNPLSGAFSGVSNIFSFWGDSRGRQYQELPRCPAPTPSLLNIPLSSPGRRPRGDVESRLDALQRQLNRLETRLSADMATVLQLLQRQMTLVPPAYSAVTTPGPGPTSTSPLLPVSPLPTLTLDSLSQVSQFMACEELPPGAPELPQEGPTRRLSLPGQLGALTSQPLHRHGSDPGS

Structure (SMILES) | hERG current change (%, negative = inhibition) at 10uM [%]
CCOC(=O)C1(Cc2ccccc2)CCN(Cc2cnn(-c3ccccc3)c2)CC1 | -81.4
O=C(C[n+]1cc(-c2ccc(Cl)c(Cl)c2)n2c1CCC2)c1cccs1.[Br-] | -3.09
CN(Cc1ccc(Cl)cc1Cl)C(=O)c1cc(=O)c2ccccc2o1 | -53.4
CC1CCN(C(=O)COC(=O)c2cc(Cl)cc(Cl)c2N)CC1 | -19.9
CCOC(=O)CNC(=O)c1ccc2[nH]c3c(c2c1)CCCC3 | 11.5
CCC(Sc1nc(-c2ccccc2)c(C#N)c(=O)[nH]1)C(=O)Nc1nnc(C)s1 (stereo not shown) | 1.73
Cl.c1ccc2c(NCC3CCCO3)nc(N3CCCCC3)nc2c1 (stereo not shown) | -72.9
O=C(Nc1ccccc1N1CCCC1)c1ccc(Cl)cc1Cl | 8.88
COc1cc(CN2CCC(C(=O)N3CCN(c4ccccc4F)CC3)CC2)cc(OC)c1O.O=C(O)C(=O)O | -3.74
COc1ccc(C(C)=O)cc1COC(=O)c1ccc(S(=O)(=O)N(C)C)cc1 | -2.42
Cc1nn(C)c(=O)n1N(C)c1ncc(C(F)(F)F)cc1Cl | 23.8
COc1cccc(NC(=O)Cn2c(-c3cncs3)nc3ccccc32)c1 | -23.9
COc1ccccc1OCc1ccc(C(=O)N2CCCCC2)o1 | 2.22
CCCOc1ccc(-c2nc(N3CCN(CC)CC3)c3ccccc3n2)cc1 | -17.3
CSCCCNC(=O)c1ccc(OC2CCN(C(=O)c3cccnc3)CC2)cc1 | -11.4
Cc1cc(Oc2ccc(C#N)cc2)nc(NCc2ccccc2)n1 | 2.36
COc1cc(OC)c(CN2CCC(CO)(CCOc3ccccc3)CC2)c(OC)c1 | -86.4
Cl.NC(=NC1CCCCC1)c1ccc(Cl)cc1 | -39.2
Cc1ccc(C(=O)NCCNC(=O)c2ccccn2)cc1 | 12.9
Cc1ccccc1-c1nc(SCc2ccccn2)c2c(=O)n(C)c(=O)n(C)c2n1 | 28.7
O=c1[nH]c(O)c(C=Nc2ccccc2Oc2ccccc2)c(=O)[nH]1 | 15.9
O=C(/C=C/N1CCN(Cc2ccccc2)CC1)C(F)(F)F | 4.36
CCCN(C#N)c1nc(NCC)nc(NC(C)C)n1 | -10.2

Structure (SMILES) | hERG current change (%, negative = inhibition) at 10uM [%]
Cc1c(C)c(C)c(CN2CCSCC2)c(C)c1C | 18.4
CCCN1CCC(=O)N([C@H](CSc2ccccc2)Cc2ccccc2)CC1 | -69.6
NNC(=O)c1ccc(Cn2cc(Cl)cn2)o1 | 15.6
CCN1C(=O)C(=O)N(CC(=O)N(C)CC(=O)Nc2ccccc2Cl)C1=O | 4.13
CC(=O)NCC(=O)OC(C)C(=O)Nc1ccc(C(C)=O)cc1 (stereo not shown) | -10.4
C/C(=N/OCC(=O)NCCCCCCNC(=O)CO/N=C(/C)c1cccs1)c1cccs1 | -20.8
CCOC(=O)COn1c(=O)c(-c2ccc(Cl)cc2)[n+]([O-])c2ccccc21 | -4.24
CCCC(=O)Nc1ccc(C(=O)NCc2ccccn2)cc1 | 14.2
CN1CCN(C=NC2=NN(c3cccc(C(F)(F)F)c3)CC2)CC1 | -23.9
Cc1ccc2c(c1)C1CN(C)CCC1N2C(=O)c1cn(-c2ccccc2)nc1-c1ccccc1 (stereo not shown) | -65.6
CCN(CC)S(=O)(=O)c1ccc2[nH]c(=O)cc(C(=O)Nc3ccccc3N3CCOCC3)c2c1 | -18.9
CCc1ccc2oc(C(=O)NCC(c3ccc(OC)cc3)N3CCCCC3)c(C)c2c1 (stereo not shown) | -3.57
CCSc1nsc(SCC)c1C(N)=O | 7.66
Cc1cccc(N2CCN(C(=O)COc3ccc4c(C)cc(=O)oc4c3C)CC2)c1C | 13.6
CCOC(=O)NCc1ccc2c(c1)OCO2 | 19.7
CC(C)=CCCC(C)CN(C)CCc1ccccn1 (stereo not shown) | -65.4
O=C(CNC(=O)c1ccc(Oc2ccccc2)cc1)OCc1ccc(Br)cc1 | -0.714
CC(C)(C)c1ccc(C(=O)Nc2cccc3c(=O)[nH][nH]c(=O)c23)cc1 | -9.65
Cc1ccc(C(C)NC(=O)Cc2cccs2)c(C)c1 (stereo not shown) | -9.26
CC(CCc1ccccc1)NC(=O)c1cccc([N+](=O)[O-])c1 (stereo not shown) | -8.01
C[n+]1c2n(c3ccccc31)N=C(c1ccc(Br)cc1)CS2.[Br-] | -69.5
CC(C)=CCN1CCN(Cc2cccnc2)CC1CCO (stereo not shown) | -1.24
COc1cc(CNc2nc(C)c([N+](=O)[O-])c(C)c2C#N)cc(OC)c1 | 10.8
